# In PubChem BioAssay (NCATS):
# Unmarked numbers belong to inactive results. Records with an inconclusive call do not appear. The source made the active and inactive calls. Calls come from the whole dose curve; as a rule, active = well fitted inhibition curve with a large enough effect; inconclusive = small, poorly fitted or top-dose-only effect; inactive = flat fitted curve, though single readings scatter.
# Biological target: Ubiquitin carboxyl-terminal hydrolase 1 (Homo sapiens) (UniProt O94782)
# Sequence (O94782 whole entry, looked up): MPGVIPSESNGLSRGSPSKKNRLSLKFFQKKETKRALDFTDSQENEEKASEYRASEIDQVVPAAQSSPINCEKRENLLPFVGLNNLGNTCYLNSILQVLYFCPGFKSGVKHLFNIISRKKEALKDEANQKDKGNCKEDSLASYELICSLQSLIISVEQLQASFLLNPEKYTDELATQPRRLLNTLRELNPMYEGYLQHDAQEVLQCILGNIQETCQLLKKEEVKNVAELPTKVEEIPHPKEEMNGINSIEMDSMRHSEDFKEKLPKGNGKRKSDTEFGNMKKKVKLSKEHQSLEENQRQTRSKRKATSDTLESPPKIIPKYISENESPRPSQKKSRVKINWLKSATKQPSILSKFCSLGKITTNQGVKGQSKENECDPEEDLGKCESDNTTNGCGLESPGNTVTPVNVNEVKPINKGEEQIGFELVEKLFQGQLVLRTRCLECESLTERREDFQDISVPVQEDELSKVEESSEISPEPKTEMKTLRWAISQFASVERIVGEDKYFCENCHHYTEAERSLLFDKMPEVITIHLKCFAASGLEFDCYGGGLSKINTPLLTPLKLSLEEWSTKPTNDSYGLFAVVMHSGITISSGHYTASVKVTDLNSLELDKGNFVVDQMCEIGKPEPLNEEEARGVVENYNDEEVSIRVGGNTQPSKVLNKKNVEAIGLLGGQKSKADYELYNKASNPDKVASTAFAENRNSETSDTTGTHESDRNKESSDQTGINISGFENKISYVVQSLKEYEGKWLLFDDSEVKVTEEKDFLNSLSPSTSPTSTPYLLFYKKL
# Assay: Inhibitors of USP1/UAF1: Pilot qHTS (AID 504865);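 note: rhodamine fluorescence freed from ubiquitin-rhodamine substrate followed over time; top concentration of the series differs between compounds; % is set by controls: 0 for no effect and ±100 for the full control effect; nearly all actives have a fitted effect of over 35% in size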
# Conditions: purified USP1/UAF1, Ub-rhodamine cleavage fluorescence; series mostly up to 114 µM; activity change, negative = inhibition: at the top concentration
# Summary of the method: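 In 50mM HEPES pH 7.8 containing 0.5mM EDTA, 1mM TCEP, 0.1 mg/ml BSA and 0.01% Tween-20, 1nM USP1/UAF1 is exposed to compound for 15 min, then Ub-Rho (150nM final) is added and fluorescence is read over time.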
SMILES,"activity change, negative = inhibition [%]",Potency
C#CCN(C)[C@H](C)Cc1ccccc1,-6.16,
C[C@]12CC[C@@H]3c4ccc(O)cc4C[C@@H](CCCCCCCCCS(=O)CCCC(F)(F)C(F)(F)F)[C@H]3[C@@H]1CC[C@@H]2O (some centres not stated),-13.8,
CCC1C(=O)OCC1Cc1cncn1C (configuration not stated),,inactive
COC1(CS(=O)c2ccccc2)CCN(CCc2c[nH]c3ccc(F)cc23)CC1 (configuration not stated),-4.22,
COc1cc([C@@H]2c3cc4c(cc3[C@H](O)[C@H]3COC(=O)[C@H]23)OCO4)cc(OC)c1OC,,inactive
O=C(O)c1ccc2[nH]cc(CCCCN3CC=C(c4ccccc4)CC3)c2c1,-2.5,
CN(C)CCN(C)CCc1ccc(Cl)c(Cl)c1,-7.21,
CS(=O)c1ccc(-c2nc(-c3ccc(F)cc3)c(-c3ccncc3)[nH]2)cc1 (configuration not stated),-11.7,
CC(COc1ccccc1)N(CCCl)Cc1ccccc1 (configuration not stated),,inactive

# Biological target: DNA dC->dU-editing enzyme APOBEC-3G (Homo sapiens) (UniProt Q9HC16)
# Sequence (Q9HC16 whole entry, looked up): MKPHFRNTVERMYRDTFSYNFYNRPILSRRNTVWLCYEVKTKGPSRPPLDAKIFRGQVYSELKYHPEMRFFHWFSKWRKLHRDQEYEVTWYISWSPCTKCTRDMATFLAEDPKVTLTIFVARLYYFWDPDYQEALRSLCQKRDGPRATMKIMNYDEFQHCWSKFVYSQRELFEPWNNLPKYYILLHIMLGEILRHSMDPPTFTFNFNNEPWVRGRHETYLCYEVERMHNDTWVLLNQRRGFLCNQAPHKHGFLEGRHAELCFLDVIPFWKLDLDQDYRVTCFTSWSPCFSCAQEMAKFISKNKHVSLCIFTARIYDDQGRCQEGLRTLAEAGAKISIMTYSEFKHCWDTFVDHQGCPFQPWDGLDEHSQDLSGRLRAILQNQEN
# Assay: qHTS for inhibitors of Vif-A3G interactions: Validation (AID 588379); note: 0% is about no effect
# Conditions: Vif-A3G protein interaction assay; series mostly up to 46.1 µM; activity change, negative = inhibition: at the top concentration
# Summary of the method: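 HeLa cells stably expressing Vif and A3G-eYFP, 700 cells/well, incubated overnight at 37 deg C, then exposed to compound overnight at 37 deg C. Inhibition of Vif-mediated degradation read as increased yellow fluorescence (Ex 488/Em 500-530) by laser-scanning cytometry.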
row,SMILES,"activity change, negative = inhibition [%]"
1,C#CCN(C)[C@H](C)Cc1ccccc1,1.3
2,COC1(CS(=O)c2ccccc2)CCN(CCc2c[nH]c3ccc(F)cc23)CC1 (configuration not stated),1.42
3,CN(C)CCN(C)CCc1ccc(Cl)c(Cl)c1,-0.327
